In PubChem BioAssay (NCATS):
Results filed as inconclusive are left out. Calls of active or inactive are those of the source. Calls follow the shape of the dose curve; as a rule, active = well fitted inhibition curve with a large enough effect in the repeat runs; inconclusive = weak or mixed curves; inactive = no such curve, though single readings can be large or run the other way.

Biological target: Cytochrome P450 2C9 (Homo sapiens) (UniProt P11712)
Assay: Cytochrome P450 family 2 subfamily C member 9 (CYP2C9) small molecule antagonists: luciferase biochemical (cell-free) qHTS assay (AID 1645842); also: nearly all actives have a fitted effect of over 55% in size
Conditions: P450-Glo CYP2C9 enzyme assay, luciferin luminescence; series mostly up to 57.4 µM
Method in brief: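 Luminescence, after 20 min with luciferin detection reagent, reflected CYP2C9 turnover during a 1 h NADPH-driven reaction at 37C. Enzyme-substrate mix contained 0.4% bovine serum albumin and was preincubated with compound 10 min at room temperature.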
Potency is read from the fitted curve at half-maximal effect.

Sequence of Cytochrome P450 2C9 (Homo sapiens) (P11712 whole entry, looked up): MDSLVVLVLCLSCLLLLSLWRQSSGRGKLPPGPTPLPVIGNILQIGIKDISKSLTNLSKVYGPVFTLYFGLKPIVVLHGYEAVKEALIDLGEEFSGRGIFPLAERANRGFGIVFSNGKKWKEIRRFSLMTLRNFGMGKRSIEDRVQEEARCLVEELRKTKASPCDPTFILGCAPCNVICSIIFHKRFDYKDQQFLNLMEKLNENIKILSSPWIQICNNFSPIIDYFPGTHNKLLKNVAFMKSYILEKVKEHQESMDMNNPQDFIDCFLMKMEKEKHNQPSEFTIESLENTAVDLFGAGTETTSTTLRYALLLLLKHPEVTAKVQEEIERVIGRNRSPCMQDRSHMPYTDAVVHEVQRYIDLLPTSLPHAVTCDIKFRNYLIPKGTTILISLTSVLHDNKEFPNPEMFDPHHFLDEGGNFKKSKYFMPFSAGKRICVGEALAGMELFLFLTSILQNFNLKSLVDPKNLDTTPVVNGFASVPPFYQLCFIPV

Row | SMILES | Potency
1 | CCOc1ccc(CCNC(=O)CCCn2nc(C)c3sc4ccccc4c3c2=O)cc1OCC | 2.68 µM (active)
2 | CCc1nnc(NC(=O)CSc2nc3c([nH]c4ccccc43)c(=O)n2-c2ccc(OC)cc2)s1 | 4.25 µM (active)
3 | COc1ccc(NC(=O)CSc2ncc(-c3ccc(Cl)cc3)[nH]2)cc1OC | 0.849 µM (active)
4 | CC(=O)C1=C(c2ccc(Cl)c(Cl)c2)N(C(C)=O)n2cnnc2S1 | 2.39 µM (active)
5 | COc1ccc(NC(=O)c2cnc[nH]2)cc1S(=O)(=O)Nc1ccc(Br)cc1 | 10.7 µM (active)
6 | CC(=O)c1ccc(NC(=O)Cn2cc(S(=O)(=O)Cc3ccccc3Cl)c3ccccc32)cc1 | 1.69 µM (active)
7 | CC1=C(C(=O)Nc2cc(C(=O)O)ccn2)C(c2ccc(F)cc2Cl)N=C(Nc2nc3ccc(F)cc3o2)N1 (stereo not given) | 23.9 µM (active)
8 | CCOCCCNC(=O)CCC(=O)NNc1nc2ccccc2c2nc(-c3ccccc3)nn12 | 3.38 µM (active)
9 | CCOc1ccc(C(=O)NCCS(=O)(=O)N2CCN(c3ccccc3F)CC2)cc1OCC | 2.13 µM (active)
10 | Oc1c(C(Nc2ccccn2)c2ccccc2F)ccc2cccnc12 (stereo not given) | 19 µM (active)
11 | O=c1[nH]c2ccc(S(=O)(=O)Nc3cc(Cl)ccc3O)cc2o1 | 9.52 µM (active)
12 | O=C(CSc1nc2ccccc2n1Cc1cccc(Cl)c1)N1CCN(c2ccc(F)cc2)CC1 | 3.38 µM (active)
13 | CCc1ccc(C2=CC(c3c(F)cccc3Cl)n3c(nc4ccccc43)N2)cc1 (stereo not given) | 5.35 µM (active)
14 | COc1cc(NC(=O)CSc2nc3ccccc3nc2Cc2ccccc2OC)cc(OC)c1 | 0.301 µM (active)
15 | Cn1c(=O)c2c(nc(OC3CCN(C(=O)C4CC4)CC3)n2CCC(C)(C)C)n(C)c1=O | 12 µM (active)
16 | Cc1ccc2ccc(C(Nc3ccccn3)c3ccccc3)c(O)c2n1 (stereo not given) | 2.68 µM (active)
17 | CC1=C(C(=O)Nc2cccc(-c3nn[nH]n3)c2)C(c2ccccc2Cl)N=C(Nc2nc3ccccc3o2)N1 (stereo not given) | 0.536 µM (active)
18 | COc1ccc(CNC(=O)c2nc(SCc3ccccc3F)ncc2Cl)cc1 | inactive
19 | C=C1CC[C@H](O)C/C1=C\C=C1/CCCC2(C)C1CCC2C(C)CCCC(C)C (stereo not given in full) | 23.9 µM (active)
20 | Cc1ccccc1C(=O)Nc1cccc(-c2nc3cccnc3s2)c1 | 6.74 µM (active)

Row | SMILES | Potency
21 | COC(=O)c1c(SCC(=O)Nc2ccccc2C(F)(F)F)[nH]c2ccc(Cl)cc2c1=O | 1.9 µM (active)
22 | COc1ccc(Cn2c(CCC(=O)Nc3cc(C)cc(C)c3)nc3cccnc32)cc1 | 6.74 µM (active)
23 | CCOc1ccc(NC(=O)Cn2cc(C(=O)c3ccco3)c3ccccc32)cc1 | 4.77 µM (active)
24 | COc1ccccc1NC(=O)CSc1oc(-c2cccs2)nc1S(=O)(=O)c1ccc(Br)cc1 | 0.425 µM (active)
25 | COc1ccc(Cl)cc1NC(=O)CN1C(=O)CSc2ccc(S(=O)(=O)N3CCCC3)cc21 | 0.756 µM (active)
26 | COc1ccccc1NC(=O)Cc1c(C(=O)O)[nH]c2ccc(Cl)cc12 | inactive
27 | COc1ccc(-c2cn3cccnc3n2)cc1NC(=O)COc1ccccc1 | 4.77 µM (active)
28 | COc1ccc(Cn2c(SCC(=O)N3CCN(c4ccc(F)cc4)CC3)nc3ccccc32)cc1 | 1.69 µM (active)
29 | CCOC(=O)c1nnc(NC(=O)C2=C(C)NC(Nc3nc4ccccc4o3)=NC2c2ccccc2Cl)s1 (stereo not given) | 16.9 µM (active)
30 | Nc1nc(N)c(S(=O)(=O)c2ccccc2)c(Nc2ccc(Br)cc2)n1 | 4.77 µM (active)
31 | COc1ccc(C(=O)NC(c2ccccc2Cl)c2cc(Cl)c3cccnc3c2O)cc1 (stereo not given) | 6.01 µM (active)
32 | CC(C)(C)NC(=O)[C@@H]1C[C@@H]2CCCC[C@@H]2CN1CC(O)[C@H](Cc1ccccc1)NC(=O)[C@@H](CC(N)=O)NC(=O)c1ccc2ccccc2n1 (stereo not given in full) | 12 µM (active)
33 | COc1ccc(C(C)=O)cc1CSc1nc(NCc2ccccc2)c2ccccc2n1 | 2.13 µM (active)
34 | Cc1cccc(NC(=O)Cn2c(=O)n(Cc3ccc(C(=O)NCc4ccc5c(c4)OCO5)cc3)c(=O)c3ccccc32)c1 | inactive
35 | COc1ccc(NC(=O)CSc2nc3ccccc3n2Cc2cccc(OC)c2)cc1 | 2.68 µM (active)
36 | COc1cccc(CNC(=O)C2CCCN(c3nn4cc(-c5ccc(C)cc5)nc4s3)C2)c1 (stereo not given) | 2.39 µM (active)
37 | Cc1ccnc(NC(c2ccccc2F)c2ccc3cccnc3c2O)c1 (stereo not given) | 23.9 µM (active)
38 | CN(C)[S+](=O)([O-])c1ccc([S+](=O)([O-])N(Cc2ccccc2)Cc2ccccn2)cc1 | 5.35 µM (active)
39 | COc1ccccc1NC(=O)Cn1c(=O)n(Cc2nc(-c3ccccc3)no2)c(=O)c2ccccc21 | 2.39 µM (active)
40 | CCOc1ccc2nc(N3CCC(C(=O)Nc4ccccc4CC)CC3)sc2c1 | 6.01 µM (active)
